# Bst PK mod = Pyruvate Kinase; purified pyruvate kinase, luminescence ATP production; ribose 5-phosphate activator present at AC10; Potency, µM; 51,000 tested, 1.2% active; AID 361, 2006; in the data active = potency below about 11 µM; inconclusive = mostly about 12 µM to 25 µM;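 the screen sought inhibitors and activators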;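 note: scaled between full activation by ribose 5 phosphate and full inhibition by luteolin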
# USP2a inh = qHTS Assay for Inhibitors of Ubiquitin-specific Protease USP2a. Ubiquitin carboxyl-terminal hydrolase 2 (Homo sapiens), O75604. USP2a enzymatic assay, qHTS inhibition. Potency, µM (series often up to 38.3 µM), without a hit: top-dose activity change, negative = inhibition, most hits filed as inhibitors. 60,000 tested, 0.1% active; note: nearly all actives have a fitted effect of over 60% in size
#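 20 nM USP2 core + cpd, 30 min RT; add 20 nM Ub-PLA2/20 uM NBD C6-HPC; read Ex460/Em535 at 0 h and 2.5 h. Normalized to NEM; qHTS curve fit/classification.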
# ALOX15 inhib = qHTS Assay for Inhibitors of 15-hLO (15-human lipoxygenase). purified 15hLO-1, xylenol orange hydroperoxide absorbance. Potency, µM (doses to about 57.1 µM), without a hit: top-dose activity change, negative = inhibition, most hits filed as inhibitors. 74,000 tested, 1.4% active. Polyunsaturated fatty acid lipoxygenase ALOX15 (Homo sapiens), P16050; note: % is set by controls: 0 for no effect and ±100 for the full control effect; nearly all actives have a fitted effect of over 55% in size
# Target sequence (P16050 whole entry, looked up): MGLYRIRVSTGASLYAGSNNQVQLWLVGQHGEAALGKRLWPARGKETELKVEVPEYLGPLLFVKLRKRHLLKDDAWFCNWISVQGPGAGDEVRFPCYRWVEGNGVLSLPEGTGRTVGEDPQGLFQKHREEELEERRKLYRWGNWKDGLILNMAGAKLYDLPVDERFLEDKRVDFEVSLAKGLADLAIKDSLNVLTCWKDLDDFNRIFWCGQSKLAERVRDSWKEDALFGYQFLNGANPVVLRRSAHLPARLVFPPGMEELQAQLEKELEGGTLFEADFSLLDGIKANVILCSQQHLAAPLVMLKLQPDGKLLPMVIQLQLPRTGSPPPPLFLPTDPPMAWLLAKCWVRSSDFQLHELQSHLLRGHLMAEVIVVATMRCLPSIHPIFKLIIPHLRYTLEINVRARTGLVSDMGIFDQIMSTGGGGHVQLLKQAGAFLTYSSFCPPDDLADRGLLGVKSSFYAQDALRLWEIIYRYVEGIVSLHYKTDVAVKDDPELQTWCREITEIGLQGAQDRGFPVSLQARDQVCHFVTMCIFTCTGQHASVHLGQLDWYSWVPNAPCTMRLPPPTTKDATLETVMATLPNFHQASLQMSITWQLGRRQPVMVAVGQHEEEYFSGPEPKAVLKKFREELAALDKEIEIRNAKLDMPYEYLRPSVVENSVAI
#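 Inhibition is scored from a chromogenic endpoint. After 15 min enzyme-compound contact, arachidonic acid (50 uM final) reacts 6 min with 40 nM 15hLO-1 at room temperature, then Fe-XO reagent is added for 30 min and absorbance ratio recorded.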
# GBA mod = Glucocerebrosidase; purified enzyme, resorufin glucoside fluorescence (screen aimed at inhibitors), 20 min; Potency, µM; 48,000 tested, 1.1% active; in the data active = potency below about 15 µM; inconclusive = mostly about 16 µM to 33 µM;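 note: the screen sought inhibitors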
#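 Compounds titrated against 0.2 nM normal enzyme, 30 uM resorufin beta-D-glucopyranoside substrate, citrate/phosphate buffer with taurocholate and tween-20, pH 5.9. Reaction ran 20 min at room temperature; fluorescence (Ex 548/Em 600) gave AC50.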
# Hsp90 Hop PPI = qHTS Assay for Disrupters of an Hsp90 Co-Chaperone Interaction; Potency, µM (series often up to 57 µM), without a hit: at the highest dose activity change, negative = inhibition; AlphaScreen TPR2A-His6 binding biotin-Hsp90 C-terminal peptide; Hsp90 C-terminal peptide / TPR2A (Hop) interaction, human; 71,000 tested, 0.44% active; active = well fitted curve in either direction with a large enough effect; inconclusive = small, poorly fitted or top-dose-only effect, or another doubt; note: % is set by controls: 0 for no effect and ±100 for the full control effect
# Tau fil binding = qHTS Assay for Tau Filament Binding | AID 596, 2007 | 71,000 tested, 2% active | Potency, µM (series often up to 57.1 µM), without a hit: at the highest dose activity change, negative = inhibition | recombinant tau filaments, thioflavin S fluorescence, 15 h; filaments grown with octadecylsulfate alongside compound | Microtubule-associated protein tau (Homo sapiens), P10636;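 note: % is set by controls: 0 for no effect and ±100 for the full control effect; actives lower thioflavin S fluorescence by blocking filaments or displacing dye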
#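 Read-out: ThS fluorescence, 450 nm excitation/510 nm emission; lower signal marks blocked filament formation or displaced dye. Tau at 1 uM with 30 uM ODS, 10 uM ThS, 5 mM DTT, 100 mM NaCl, 10 mM HEPES pH 7.4; 15 h, 37 C.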
# The depositor's hits bear a star; i = inactive; ? = inconclusive; nt = not tested or not shown; [ ] = remark or other dose. In the library only some 4.6% were active in any assay of this set; here they are far more common. Unless noted, calls come from the whole dose curve; as a rule, active = well fitted curve in the direction sought with a large enough effect; inconclusive = small, poorly fitted or top-dose-only effect, or another doubt; inactive = no such curve, though single readings can be large; an effect the other way counts as inactive or inconclusive. Potency is the fitted concentration of half-maximal effect.
SMILES,Bst PK mod,USP2a inh,ALOX15 inhib,GBA mod,Hsp90 Hop PPI,Tau fil binding
CN=c1scc(C)n1/N=C/c1ccc(O)cc1,6.8*,4%,-20%,nt,-16%,?
CCOC(=O)c1ccc(NC(=O)NCc2ccn(CC)n2)cc1,>57,10%,2%,>77,-3%,8%
O=c1cc(-c2ccccc2)nc2n1Cc1ccccc1-2,0.88*,16%,3%,>77,0%,30%
c1ccc(-c2csc(-c3nc4ccccc4[nH]3)n2)cc1,nt,nt,7.9µM*,nt,nt,nt
CCCCn1c(CN2CCN(c3cccc(Cl)c3)CC2)nc2c1c(=O)n(C)c(=O)n2C,>57,39%,-13%,>77,0%,97%
O=Nc1c(-c2c(O)[nH]c3cc(Br)ccc23)[nH]c2ccccc12,nt,13µM*,-25%,nt,nt,nt
Cc1noc(C)c1-c1nc(NCc2cccs2)c2ccccc2n1,nt,105%,13µM*,nt,-7%,83%
COc1ccccc1CNc1nc(-c2ccc(C(=O)N(C)C)cc2)nc2ccccc12,nt,170%,-5%,nt,-8%,-6%
CSc1ccc2c(c1)N(CCCN(C)C)c1ccccc1S2,nt,nt,-9%[11.4 µM],nt,-8%[11 µM],3.2µM*
Cc1cc(NC(=O)CCCC(=O)NCc2cccs2)no1,nt,8%,20µM*,nt,1%,164%
O=C1c2cccnc2-c2ncccc21,>57,0%,4%,>77,-26%,-6%
N#Cc1ccccc1NC(=O)c1ccccc1OCC(=O)Nc1ccc2c(c1)oc1ccccc12,>57,39%,4%,11*,-1%,i
C=C[C@@]1(C)CC(=O)[C@@]2(O)[C@@]3(C)[C@H](O)CCC(C)(C)[C@@H]3[C@H](O)[C@H](OC(C)=O)[C@]2(C)O1,nt,6%,-7%,nt,4%,-8%
Cn1cccc1Cc1nnc(SCC(=O)Nc2nccs2)n1CCc1ccccc1,nt,nt,?,nt,-14%,13%
COC(=O)c1cc(CSc2nc3ccc(C)cc3[nH]2)oc1C,>57,19%,-5%,>77,-1%,-2%
Cc1cccc(Nc2nc(N)nc(CN3CCN(c4ccccc4)CC3)n2)c1,>57,41%,27%,4.3*,?,-22%
Brc1cnc(N2CCCC2)nc1N1CCOCC1,>57,-4%,-10%,15*,1%,4%
Nc1ncnc2oc(-c3ccco3)c(-c3ccco3)c12,nt,nt,2.5µM*,nt,-14%,8%
O=C1c2ccccc2-c2cc([N+](=O)[O-])c([N+](=O)[O-])cc21,nt,nt,12%[11.4 µM],nt,-26%[11 µM],4µM*
Cc1ccc(C2NC(=O)c3c(sc4c3CCN(C)C4)N2)s1 (stereo unspecified),nt,23%,?,>77,-11%,i
Cc1ccc(C)c2[nH]c(=O)c(CN(Cc3ccc4c(c3)OCO4)Cc3nnnn3Cc3ccco3)cc12,>57,nt,25µM*,>77,-18%,14%
CCOC(=O)c1c(NC(=O)CN2CCOCC2)sc2c1CCCC2,>57,13%,25µM*,>77,?,-12%
CC(C)(C)c1cnnn1-c1ccc(NC(=O)c2ccc3c(c2)OCO3)cc1,>57,29%,-9%,?,-8%,-26%
CC1CCCC(C)N1C(=O)c1cc(F)c(F)cc1Cl (stereo unspecified),nt,-1%,7%,>77,-3%,4%
CC(=O)NCCc1cc2ccc(C)c(C)c2[nH]c1=O,nt,nt,9%,nt,-1%,6%
SMILES,Bst PK mod,USP2a inh,ALOX15 inhib,GBA mod,Hsp90 Hop PPI,Tau fil binding
COCCOC(=O)C1=C(C)NC(=O)NC1c1cccs1 (stereo unspecified),nt,nt,-1%,nt,nt,nt
CC(=O)Nc1ccc(N2CCN(C(C)=O)CC2)cc1,>57,-1%,1%,>77,-1%,-2%
O=C(COc1ccccc1O)Nc1ccc(Cl)cc1,11*,1%,-10%,>77,3%,0%
CCCCn1c2nc3ccccc3nc2c2c(=O)n(CCC(C)C)cnc21,>57,-3%,-1%,>77,-2%,-9%
Cc1ccc(C(=O)CSc2nnc(COc3cccc4cccnc34)o2)cc1,>57,nt,6%,>77,1%,11%
CCCCOC(=O)c1ccc(NC(=O)c2cnccn2)cc1,>57,12%,-1%,>77,1%,25µM*
Cc1cc(OC2CCCCC2)nc(-c2ccccc2O)n1,nt,-5%[7.66 µM],-5%[11.4 µM],nt,3.2µM*,18%[11.4 µM]
CC1CCC/C(=C\Nc2ccccc2C(=O)O)C1=O (stereo unspecified),>57,-12%,8%,>77,-5%,6%
O=[N+]([O-])c1cc(Cc2cc([N+](=O)[O-])c3cccnc3c2O)c(O)c2ncccc12,nt,nt,0%[11.4 µM],nt,1.6µM*,-28%[11.4 µM]
Cc1c(C(=O)N2CCc3ccccc3C2)sc2nc(-c3ccccc3)cn12,>57,20%,-11%,>77,-7%,28%
CS(=O)(=O)N1CCC(C(=O)Nc2ccc(Oc3ccccc3)cc2)CC1,>57,5%,10%,14*,1%,16%
COc1ccccc1CNC(=O)Nc1cccs1,nt,nt,13µM*,nt,nt,nt
CCOC(=O)C1=C(CSc2nc(C)ccc2C#N)OC(N)=C(C#N)C1c1cccc(OC)c1OC (stereo unspecified),>57,42%,20µM*,?,-6%,0%
Cc1cccc2cc(CN(CCCO)C(=O)Nc3cccc(Cl)c3)c(=O)[nH]c12,nt,50%,20µM*,>77,-8%,8%
COc1cc(S(=O)(=O)Nc2ccccc2C)ccc1Cl,>57,-13%,-25%,>77,-4%,13µM*
CCCCCCOC(=O)C(C#N)c1nc2ccccc2nc1N1CCN(CC)CC1 (stereo unspecified),>57,49%,-29%,nt,-9%,1µM*
CC(C(=O)NCc1ccc2c(c1)OCO2)N1c2cccc3cccc(c23)S1(=O)=O (stereo unspecified),0.94*,40%,-12%,>77,15%,-5%
c1coc(-c2nn3c(-c4ccco4)nnc3s2)c1,i,8%,-24%,>77,-4%,-8%
ICCc1ccccc1,nt,nt,13µM*,nt,?,2%
CCn1cnc2cc(NCc3cccc(OC)c3O)ccc21,nt,2%,3%,14*,-5%,-1%
Cc1ccc2c(c1C)NC(C(=O)O)C1CC=CC21 (stereo unspecified),>57,3%,?,>77,-14%,3.2µM*
CC1=C(/C=C/C(C)=C/C=C/C(C)=C\C=O)C(C)(C)CCC1,nt,nt,-28%,nt,-17%,6.3µM*
Cc1ccc(-n2sc3ccccc3c2=O)cc1S(=O)(=O)N1CCCCC1,>11,26%,0.5µM*,nt,-21%,-11%
CCC(C)(C)n1nnnc1CN(Cc1ccco1)Cc1cc2cc3c(cc2[nH]c1=O)OCO3,>57,35%,0.0079µM*,>77,-16%,41%
CC(C)(C)OC(=O)N1CCCC(C(=O)CC#N)C1 (stereo unspecified),>57,27%,-3%,nt,-7%,-18%
